For 25 molecules, growth inhibition results are on record in PubChem BioAssay (NCI).

Compounds without any hit were thinned out: in the full panel of roughly 79,000, 15% have a hit. Active and inactive are the calls of the source. Rule as the data show it: active = growth inhibition above about 70%; inactive = the rest.

The nature of one experiment: NCI Yeast Anticancer Drug Screen. Data for the mlh1 strain (AID 171).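 Also: 0% = growth of vehicle-treated control cultures of the same strain.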 Conditions: S. cerevisiae mlh1 strain growth inhibition; at 1.2 µM; hits give high values. The procedure, abridged: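 Compounds are applied to a genetically altered yeast strain, and its growth is compared with that of vehicle-treated cultures to give percent inhibition.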
With `Cc1ccc2nc(N/N=C/c3ccc(C)s3)cc(C)c2c1`, the growth inhibition was -18% (inactive).

With `COc1cc(NCCCCCNC(C)C)c2ncccc2c1Cl`, the growth inhibition is -1% (inactive).

For `COc1ccc2cc(CN3CCC(C4CCN(Cc5ccc6cc(OC)ccc6c5)CC4)CC3)ccc2c1`, the growth inhibition was -12% (inactive).

On to `CC(=O)O/N=C/c1c2ccccc2cc2ccccc12`, for which the growth inhibition is 1% (inactive).

Regarding `CC1(C)CC(=O)C(C(CC(c2ccccc2)c2cc3c(cc2O)OCO3)C2=C(O)CC(C)(C)CC2=O)=C(O)C1` (centres undefined), the growth inhibition was -2% (inactive).

For the molecule `CCCCCCC(CCl)c1sc(-c2csc(CCNC(=O)OC(C)(C)C)n2)nc1C(=O)OC` (centres undefined), the growth inhibition was -3% (inactive).

For `CCOC(=O)C1=C(C)NC(C)=C(C(=O)OCC)C1c1cccc([N+](=O)[O-])c1`, the growth inhibition was -74% (inactive).

Turning to `Cc1ccc2c(/C=C/c3ccc(N(C)C)cc3)ccnc2c1C`, the growth inhibition was -13% (inactive).

`O=C1C(Br)=CC(Br)(Br)C=C1Br`: the growth inhibition was -8% (inactive).

Still in this experiment, the particulars now being: S. cerevisiae mlh1 strain growth inhibition; at 3.7 µM; hits give high values.
For the molecule `CNC(=O)OCc1c(COC(=O)NC)c(C)n(-c2ccc(Cl)c(Cl)c2)c1C`, the growth inhibition was -10% (inactive).

For `COc1ccc2nc(N/N=C/c3sccc3C)cc(C)c2c1`, the growth inhibition was -3% (inactive).

Consider `O=C(O)/C=C\C(=O)NNc1ccc(Br)cc1`, for which the growth inhibition was 77% (active).

On to `COc1ccc2nc3cccc([N+](=O)[O-])c3c(NCCCO)c2c1`, for which the growth inhibition was 80% (active).

As to `CCN(CC)CCSc1c2ccccc2nc2cc(NCC(=O)Nc3ccccc3-c3ccccc3NC(=O)CNc3ccc4c(SCCN(CC)CC)c5ccccc5nc4c3)ccc12`, the growth inhibition was -7% (inactive).

Take `Cc1ccc(N(C=O)c2c([N+](=O)[O-])cc([N+](=O)[O-])c3c2=[N+]([O-])CN=3)cc1`: the growth inhibition is 6% (inactive).

Turning to `COc1ccc(C(=O)OCCc2ccccc2)cc1`, the growth inhibition is 0% (inactive).

For `COc1ccc(C(=O)NCCN(C)C)c2nc3ccccc3cc12`, the growth inhibition is 23% (inactive).

For the molecule `NCC(O)CSCc1ccc(Cl)cc1` (centres undefined), the growth inhibition is -4% (inactive).

In the case of `O=c1[nH]c(=O)n(CCCO)cc1F`, the growth inhibition is -15% (inactive).

On to `COc1ccc(/C(=N/O)c2ccccc2C2=Nc3ccccc3C(NCc3ccccc3)O2)cc1C` (centres undefined), for which the growth inhibition is -2% (inactive).

In the case of `CCCC(=O)OC(OC(=O)CCC)c1ccc([N+](=O)[O-])o1`, the growth inhibition was -2% (inactive).

Consider `O=C(/C(=C/c1ccccc1)CBr)c1ccccc1`, for which the growth inhibition is 11% (inactive).

Turning to `O=C(Cc1ccccc1F)NC1=C(Cl)C(=O)c2ccccc2C1=O`, the growth inhibition was 11% (inactive).

As for `Cc1cccc(N2CCN(C(=O)/C(=C/c3ccccc3)NC(=O)c3ccccc3)CC2)c1`, the growth inhibition is -2% (inactive).

Turning to `c1cc(Nc2ccc3c(c2)OCO3)c2cc(C3CCCCC3)ccc2n1`, the growth inhibition was -1% (inactive).

Turning to `Cc1ccc2nc(N/N=C/c3ccc(C)s3)cc(C)c2c1`, the growth inhibition is -28% (inactive).

Consider `COc1cc(NCCCCCNC(C)C)c2ncccc2c1Cl`, for which the growth inhibition is -1% (inactive).

As to `COc1ccc2cc(CN3CCC(C4CCN(Cc5ccc6cc(OC)ccc6c5)CC4)CC3)ccc2c1`, the growth inhibition is -15% (inactive).

`CC(=O)O/N=C/c1c2ccccc2cc2ccccc12`: the growth inhibition was -1% (inactive).

For the molecule `CC1(C)CC(=O)C(C(CC(c2ccccc2)c2cc3c(cc2O)OCO3)C2=C(O)CC(C)(C)CC2=O)=C(O)C1` (centres undefined), the growth inhibition was -3% (inactive).

Consider `CCCCCCC(CCl)c1sc(-c2csc(CCNC(=O)OC(C)(C)C)n2)nc1C(=O)OC` (centres undefined), for which the growth inhibition is -2% (inactive).

`CCOC(=O)C1=C(C)NC(C)=C(C(=O)OCC)C1c1cccc([N+](=O)[O-])c1`: the growth inhibition was -39% (inactive).

In the case of `Cc1ccc2c(/C=C/c3ccc(N(C)C)cc3)ccnc2c1C`, the growth inhibition was -28% (inactive).

For the molecule `O=C1C(Br)=CC(Br)(Br)C=C1Br`, the growth inhibition is -10% (inactive).

Staying with this experiment, now noted: S. cerevisiae mlh1 strain growth inhibition; at 11.0 µM; hits give high values.
Consider `CNC(=O)OCc1c(COC(=O)NC)c(C)n(-c2ccc(Cl)c(Cl)c2)c1C`, for which the growth inhibition is 10% (inactive).

In the case of `COc1ccc2nc(N/N=C/c3sccc3C)cc(C)c2c1`, the growth inhibition was 35% (inactive).

With `O=C(O)/C=C\C(=O)NNc1ccc(Br)cc1`, the growth inhibition is 98% (active).

On to `COc1ccc2nc3cccc([N+](=O)[O-])c3c(NCCCO)c2c1`, for which the growth inhibition was 94% (active).

Turning to `CCN(CC)CCSc1c2ccccc2nc2cc(NCC(=O)Nc3ccccc3-c3ccccc3NC(=O)CNc3ccc4c(SCCN(CC)CC)c5ccccc5nc4c3)ccc12`, the growth inhibition was -5% (inactive).

On to `Cc1ccc(N(C=O)c2c([N+](=O)[O-])cc([N+](=O)[O-])c3c2=[N+]([O-])CN=3)cc1`, for which the growth inhibition was 48% (inactive).

`COc1ccc(C(=O)OCCc2ccccc2)cc1`: the growth inhibition is -5% (inactive).

In the case of `COc1ccc(C(=O)NCCN(C)C)c2nc3ccccc3cc12`, the growth inhibition is 18% (inactive).

With `NCC(O)CSCc1ccc(Cl)cc1` (centres undefined), the growth inhibition was -4% (inactive).

With `O=c1[nH]c(=O)n(CCCO)cc1F`, the growth inhibition was -19% (inactive).

Consider `COc1ccc(/C(=N/O)c2ccccc2C2=Nc3ccccc3C(NCc3ccccc3)O2)cc1C` (centres undefined), for which the growth inhibition was 0% (inactive).

As for `CCCC(=O)OC(OC(=O)CCC)c1ccc([N+](=O)[O-])o1`, the growth inhibition is 0% (inactive).

On to `O=C(/C(=C/c1ccccc1)CBr)c1ccccc1`, for which the growth inhibition was 67% (inactive).

As to `O=C(Cc1ccccc1F)NC1=C(Cl)C(=O)c2ccccc2C1=O`, the growth inhibition is 8% (inactive).

Regarding `Cc1cccc(N2CCN(C(=O)/C(=C/c3ccccc3)NC(=O)c3ccccc3)CC2)c1`, the growth inhibition is 4% (inactive).

In the case of `c1cc(Nc2ccc3c(c2)OCO3)c2cc(C3CCCCC3)ccc2n1`, the growth inhibition was -2% (inactive).

`Cc1ccc2nc(N/N=C/c3ccc(C)s3)cc(C)c2c1`: the growth inhibition is -10% (inactive).

Turning to `COc1cc(NCCCCCNC(C)C)c2ncccc2c1Cl`, the growth inhibition was 1% (inactive).

Consider `COc1ccc2cc(CN3CCC(C4CCN(Cc5ccc6cc(OC)ccc6c5)CC4)CC3)ccc2c1`, for which the growth inhibition was -17% (inactive).

As for `CC(=O)O/N=C/c1c2ccccc2cc2ccccc12`, the growth inhibition is 1% (inactive).

On to `CC1(C)CC(=O)C(C(CC(c2ccccc2)c2cc3c(cc2O)OCO3)C2=C(O)CC(C)(C)CC2=O)=C(O)C1` (centres undefined), for which the growth inhibition was 39% (inactive).

With `CCCCCCC(CCl)c1sc(-c2csc(CCNC(=O)OC(C)(C)C)n2)nc1C(=O)OC` (centres undefined), the growth inhibition was -4% (inactive).

As to `CCOC(=O)C1=C(C)NC(C)=C(C(=O)OCC)C1c1cccc([N+](=O)[O-])c1`, the growth inhibition was -29% (inactive).

With `Cc1ccc2c(/C=C/c3ccc(N(C)C)cc3)ccnc2c1C`, the growth inhibition is -19% (inactive).

As for `O=C1C(Br)=CC(Br)(Br)C=C1Br`, the growth inhibition is 46% (inactive).
